# Assay results published in PubChem BioAssay (EPA / NIEHS).
# Calls of active or inactive are those of the source. The calls were made as follows: active = hit-call score of the fitted dose curve at least 0.9, where 1 is the maximum; inactive = score below 0.9.
# Assays:
# Conditions in all cases: mRNA level, 48 h; actives raise or lower the signal
# [1] = read-out: Intercellular Adhesion Molecule 1 (ICAM1), ICAM1 (gene 3383); assay: LTEA_HepaRG_ICAM1: Life Technologies and Expression Analysis (LTEA) Assay for Intercellular Adhesion Molecule 1 (ICAM1) using HepaRG (AID 2283507)
# Procedure, shortened: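 Differentiated HepaRG cells in serum-free induction medium were exposed in duplicate for 48 h to eight half-log concentrations up to 100 uM in 0.5% DMSO. Transcript levels were measured by qRT-PCR normalized to ACTB, GAPDH and POLR2A; bidirectional fits relative to DMSO.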
# [2] = read-out: Insulin-like growth factor-binding protein 1 (IGFBP1), IGFBP1 (gene 3484); assay: LTEA_HepaRG_IGFBP1: Life Technologies and Expression Analysis (LTEA) Assay for Insulin-like growth factor-binding protein 1 (IGFBP1) using HepaRG (AID 2283508)
# Procedure, shortened: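 Differentiated human HepaRG cells in serum-free induction medium were exposed in duplicate for 48 h to eight concentrations, top 100 uM with half-log dilutions, in 0.5% DMSO. Transcript levels came from qRT-PCR normalised to ACTB, GAPDH and POLR2A, fitted bidirectionally against DMSO.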
# [3] = read-out: Interleukin 6 (IL6), IL6 (gene 3569); assay: LTEA_HepaRG_IL6: Life Technologies and Expression Analysis (LTEA) Assay for Interleukin 6 (IL6) using HepaRG (AID 2283509)
# Procedure, shortened: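 Changes in IL6 mRNA, up or down relative to 0.5% DMSO controls, were derived from concentration-response curves in human HepaRG cells treated for 48 h at up to 100 uM, with ACTB, GAPDH and POLR2A as normalizers.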
# [4] = read-out: Interleukin 6 Receptor (IL6R), IL6R (gene 3570); assay: LTEA_HepaRG_IL6R: Life Technologies and Expression Analysis (LTEA) Assay for Interleukin 6 Receptor (IL6R) using HepaRG (AID 2283510);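 as to AC50: TaqMan qRT-PCR signal normalized to ACTB GAPDH and POLR2A housekeeping genes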
# Procedure, shortened: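 In this HepaRG screen, test chemicals act on cells for 48 h at up to 100 uM (eight half-log points, duplicate wells). IL6R expression is quantified by qRT-PCR after normalization to ACTB, GAPDH and POLR2A, with DMSO as baseline.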
# [5] = read-out: Potassium channel subfamily K member 1 (KCNK1), KCNK1 (gene 3775); assay: LTEA_HepaRG_KCNK1: Life Technologies and Expression Analysis (LTEA) Assay for Potassium channel subfamily K member 1 (KCNK1) using HepaRG (AID 2283511)
# Procedure, shortened: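 Human HepaRG cultures receive test chemicals for 48 h in 0.5% DMSO, top concentration 100 uM with half-log dilutions. Induction or suppression of KCNK1 mRNA relative to DMSO is derived by bidirectional fitting of qRT-PCR data.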
# [6] = read-out: JUN Transcription Factor, JUN (gene 3725); assay: LTEA_HepaRG_JUN: Life Technologies and Expression Analysis (LTEA) Assay for JUN Transcription Factor using HepaRG (AID 2283513)
# Procedure, shortened: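 Gene-expression endpoint: JUN mRNA (qRT-PCR, normalized to three reference genes) in HepaRG cultures treated 48 h with chemicals, duplicate wells, 100 uM maximum with half-log dilutions; bidirectional fitting relative to 0.5% DMSO.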
# [7] = read-out: Lipase C (LIPC), LIPC (gene 3990); assay: LTEA_HepaRG_LIPC: Life Technologies and Expression Analysis (LTEA) Assay for Lipase C (LIPC) using HepaRG (AID 2283514)
# Procedure, shortened: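 In this multiplexed gene-expression screen, human HepaRG cultures received test chemicals for 48 h across eight concentrations with 100 uM highest, in duplicate. Values reflect LIPC mRNA induction or suppression versus DMSO vehicle, from normalized qRT-PCR.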
# [8] = read-out: Lipoprotein lipase (LPL), LPL (gene 4023); assay: LTEA_HepaRG_LPL: Life Technologies and Expression Analysis (LTEA) Assay for Lipoprotein lipase (LPL) using HepaRG (AID 2283515)
# Procedure, shortened: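 Concentration-response testing used half-log steps from 100 uM in 0.5% DMSO on human HepaRG cells, 48 h, duplicate wells. Phenobarbital 1 mM served as induction control; LPL mRNA was normalized to ACTB, GAPDH, POLR2A.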
# [9] = read-out: MicroRNA 122 (MIR122), gene 406906; assay: LTEA_HepaRG_MIR122: Life Technologies and Expression Analysis (LTEA) Assay for MicroRNA 122 (MIR122) using HepaRG (AID 2283516); also: the transcript read is the microRNA miR-122
# Procedure, shortened: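 Changes in transcript abundance, up or down relative to 0.5% DMSO vehicle, were scored after 48 h chemical treatment of HepaRG cells (maximum 100 uM). Quantification used TaqMan qRT-PCR normalized to housekeeping genes.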
# [10] = read-out: matrix metalloproteinase-10 (MMP10), MMP10 (gene 4319); assay: LTEA_HepaRG_MMP10: Life Technologies and Expression Analysis (LTEA) Assay for matrix metalloproteinase-10 (MMP10) using HepaRG (AID 2283517)
# Procedure, shortened: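 In differentiated HepaRG cultures kept in 0.5% DMSO, test chemicals act for 48 h over an eight-point range with a top dose of 100 uM. Expression is then quantified by TaqMan RT-PCR against ACTB, GAPDH and POLR2A.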
# [11] = read-out: MYC, MYC (gene 4609); assay: LTEA_HepaRG_MYC: Life Technologies and Expression Analysis (LTEA) Assay for MYC using HepaRG (AID 2283518)
# Procedure, shortened: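 Differentiated human HepaRG cells, plated 48 h then switched to serum-free induction medium, were exposed in duplicate for 48 h to 8-point half-log series up to 100 uM in 0.5% DMSO. MYC mRNA measured by qRT-PCR, normalized to ACTB/GAPDH/POLR2A.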
# [12] = read-out: matrix metalloproteinase-3 (MMP3), MMP3 (gene 4314); assay: LTEA_HepaRG_MMP3: Life Technologies and Expression Analysis (LTEA) Assay for matrix metalloproteinase-3 (MMP3) using HepaRG (AID 2283519)
# Procedure, shortened: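 Human liver HepaRG cultures received chemicals (top concentration 100 uM, 0.5% DMSO) for 48 h in duplicate. MMP3 mRNA induction or loss was then assessed via TaqMan qRT-PCR with housekeeping-gene normalisation.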
# [13] = read-out: Paternally Expressed 10 (PEG10), PEG10 (gene 23089); assay: LTEA_HepaRG_PEG10: Life Technologies and Expression Analysis (LTEA) Assay for Paternally Expressed 10 (PEG10) using HepaRG (AID 2283520);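 as to AC50: PEG10 transcript by qRT-PCR normalised to ACTB GAPDH and POLR2A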
# Procedure, shortened: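 After 48 h exposure of differentiated HepaRG cells (0.5% DMSO vehicle, eight concentrations up to 100 uM, duplicates), PEG10 mRNA was measured by TaqMan qRT-PCR. Values were normalised to endogenous control genes and analysed bidirectionally against vehicle.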
# [14] = read-out: Protein phosphatase 2A (PPP2R4), PTPA (gene 5524); assay: LTEA_HepaRG_PPP2R4: Life Technologies and Expression Analysis (LTEA) Assay for Protein phosphatase 2A (PPP2R4) using HepaRG (AID 2283522)
# Procedure, shortened: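 Using HepaRG cultures maintained in 0.5% DMSO, chemicals are tested 48 h at up to 100 uM in duplicate. Induction or suppression of PPP2R4 mRNA, measured by qRT-PCR, is fitted bidirectionally against the vehicle baseline.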
# [15] = read-out: Phosphatase and tensin (PTEN), PTEN (gene 5728); assay: LTEA_HepaRG_PTEN: Life Technologies and Expression Analysis (LTEA) Assay for Phosphatase and tensin (PTEN) using HepaRG (AID 2283523)
# Procedure, shortened: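 Expression of PTEN is quantified in the human liver line HepaRG following two days of dosing (top concentration 100 uM, half-log dilutions, 0.5% DMSO). Values derive from bidirectional curve fitting relative to DMSO controls.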
# [16] = read-out: solute carrier (SLC22A1), SLC22A1 (gene 6580); assay: LTEA_HepaRG_SLC22A1: Life Technologies and Expression Analysis (LTEA) Assay for solute carrier (SLC22A1) using HepaRG (AID 2283524);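 as to AC50: TaqMan qRT-PCR normalized to ACTB GAPDH and POLR2A housekeeping genes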
# Procedure, shortened: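 Transcript induction or suppression of SLC22A1 in human HepaRG cultures is scored after 48 h chemical treatment, with DMSO (0.5%) as baseline for bidirectional fitting. Concentrations span eight half-log points topping at 100 uM.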
# [17] = read-out: Pyruvate Dehydrogenase Kinase 4 (PDK4), PDK4 (gene 5166); assay: LTEA_HepaRG_PDK4: Life Technologies and Expression Analysis (LTEA) Assay for Pyruvate Dehydrogenase Kinase 4 (PDK4) using HepaRG (AID 2283525)
# Procedure, shortened: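 Eight-point, half-log concentration series (max 100 uM, 0.5% DMSO) applied to differentiated HepaRG cells for 48 h in duplicate. Endpoint: PDK4 mRNA induction or repression by qRT-PCR against DMSO baseline.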
# [18] = read-out: NAD(P)H dehydrogenase [quinone] 1 (NQO1), NQO1 (gene 1728); assay: LTEA_HepaRG_NQO1: Life Technologies and Expression Analysis (LTEA) Assay for NAD(P)H dehydrogenase [quinone] 1 (NQO1) using HepaRG (AID 2283526)
# Procedure, shortened: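 In this assay, gene expression is read by qRT-PCR after 48 h exposure of HepaRG cells to eight concentrations (max 100 uM, half-log) in 0.5% DMSO. Each chemical runs in duplicate, and activity is scored relative to vehicle.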
# [19] = read-out: Nuclear factor NF-kappa-B p105 subunit (Homo sapiens) (UniProt P19838); assay: LTEA_HepaRG_NFKB1: Life Technologies and Expression Analysis (LTEA) Assay for Nuclear Factor Kappa B Subunit 1 (NFKB1) using HepaRG (AID 2283521);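 also: TaqMan qRT-PCR transcript normalised to ACTB GAPDH and POLR2A housekeeping genes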
# Procedure, shortened: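 Differentiated human HepaRG cells in serum-free induction medium with 0.5% DMSO were exposed for 48 h to eight half-log concentrations, top 100 uM, in duplicate. NFKB1 mRNA measured by Fluidigm TaqMan qRT-PCR, normalised to ACTB, GAPDH and POLR2A; bidirectional fit versus DMSO.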
# [20] = read-out: Keratin 19 (KRT19), KRT19 (gene 3880); assay: LTEA_HepaRG_KRT19: Life Technologies and Expression Analysis (LTEA) Assay for Keratin 19 (KRT19) using HepaRG (AID 2283512)
# Procedure, shortened: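 Differentiated human HepaRG cells, plated 48 h, were exposed in duplicate for 48 h in serum-free induction medium to eight half-log concentrations up to 100 uM in 0.5% DMSO. KRT19 mRNA was quantified by qRT-PCR, normalized to ACTB, GAPDH and POLR2A, and fitted bidirectionally versus DMSO.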
# Chain of Nuclear factor NF-kappa-B p105 subunit (Homo sapiens) (P19838 whole entry, looked up): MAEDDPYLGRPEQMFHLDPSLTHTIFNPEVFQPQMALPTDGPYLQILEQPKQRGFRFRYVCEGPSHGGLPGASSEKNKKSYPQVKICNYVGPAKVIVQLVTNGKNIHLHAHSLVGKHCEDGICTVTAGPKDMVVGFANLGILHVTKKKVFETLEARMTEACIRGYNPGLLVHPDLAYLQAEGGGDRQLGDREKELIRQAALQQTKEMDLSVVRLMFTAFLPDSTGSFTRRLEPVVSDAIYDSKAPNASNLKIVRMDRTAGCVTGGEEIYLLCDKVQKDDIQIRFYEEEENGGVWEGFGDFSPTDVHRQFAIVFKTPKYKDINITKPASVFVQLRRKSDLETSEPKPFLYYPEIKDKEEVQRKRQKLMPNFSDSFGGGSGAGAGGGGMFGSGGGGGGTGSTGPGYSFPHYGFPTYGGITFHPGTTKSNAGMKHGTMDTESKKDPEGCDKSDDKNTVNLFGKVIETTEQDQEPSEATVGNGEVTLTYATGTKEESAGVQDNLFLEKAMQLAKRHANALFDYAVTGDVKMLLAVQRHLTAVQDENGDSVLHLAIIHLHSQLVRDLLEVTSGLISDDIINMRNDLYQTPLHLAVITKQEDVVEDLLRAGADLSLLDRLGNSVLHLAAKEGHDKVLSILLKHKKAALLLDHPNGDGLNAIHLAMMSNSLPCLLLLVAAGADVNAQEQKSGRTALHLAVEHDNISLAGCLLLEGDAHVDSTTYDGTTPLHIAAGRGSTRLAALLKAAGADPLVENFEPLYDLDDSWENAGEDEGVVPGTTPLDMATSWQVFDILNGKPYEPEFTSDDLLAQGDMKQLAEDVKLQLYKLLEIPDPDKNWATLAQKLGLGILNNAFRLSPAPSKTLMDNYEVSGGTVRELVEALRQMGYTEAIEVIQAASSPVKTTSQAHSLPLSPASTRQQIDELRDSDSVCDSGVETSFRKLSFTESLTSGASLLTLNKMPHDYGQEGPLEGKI
smiles,measurement,setting,value
N#Cc1ccc(N(CC(N)=O)CC(F)(F)F)cc1C(F)(F)F,outcome,[1],inactive
same,outcome,[2],inactive
same,outcome,[3],inactive
same,outcome,[4],inactive
same,outcome,[5],inactive
same,outcome,[6],inactive
same,outcome,[7],inactive
same,outcome,[8],inactive
same,outcome,[9],inactive
same,outcome,[10],inactive
same,outcome,[11],inactive
same,outcome,[12],inactive
same,AC50,[13],10.5 µM (active)
same,outcome,[14],inactive
same,outcome,[15],inactive
same,outcome,[16],inactive
same,outcome,[17],inactive
same,outcome,[18],inactive
CCOC(=O)C(O)(c1ccc(Cl)cc1)c1ccc(Cl)cc1,outcome,[1],inactive
same,outcome,[2],inactive
same,outcome,[3],inactive
same,outcome,[4],inactive
same,outcome,[5],inactive
same,outcome,[6],inactive
same,outcome,[7],inactive
same,AC50,[8],9.14 µM (active)
same,outcome,[9],inactive
same,outcome,[10],inactive
same,outcome,[11],inactive
same,outcome,[13],inactive
same,outcome,[19],inactive
same,outcome,[14],inactive
same,outcome,[15],inactive
same,outcome,[16],inactive
same,AC50,[17],36.2 µM (active)
same,outcome,[18],inactive
CCNc1nc(NC(C)C)nc(SC)n1,outcome,[1],inactive
same,outcome,[2],inactive
same,outcome,[3],inactive
same,AC50,[4],11.7 µM (active)
same,outcome,[5],inactive
same,AC50,[20],32.8 µM (active)
same,outcome,[6],inactive
same,AC50,[7],61.1 µM (active)
same,outcome,[8],inactive
same,outcome,[9],inactive
same,outcome,[10],inactive
same,outcome,[11],inactive
same,AC50,[13],12.4 µM (active)
same,outcome,[19],inactive
same,outcome,[14],inactive
same,outcome,[15],inactive
same,AC50,[16],37.3 µM (active)
same,outcome,[17],inactive
same,outcome,[18],inactive
Oc1ccc(Cl)cc1Cl,outcome,[1],inactive
same,outcome,[2],inactive
same,outcome,[3],inactive
same,outcome,[4],inactive
same,outcome,[5],inactive
same,outcome,[20],inactive
same,outcome,[6],inactive
same,outcome,[7],inactive
same,outcome,[8],inactive
same,outcome,[9],inactive
same,outcome,[10],inactive
same,outcome,[11],inactive
same,outcome,[13],inactive
same,outcome,[14],inactive
same,outcome,[15],inactive
same,outcome,[16],inactive
same,outcome,[17],inactive
same,outcome,[18],inactive
Cc1ccccc1[N+](=O)[O-],outcome,[1],inactive
same,outcome,[2],inactive
same,outcome,[3],inactive
same,outcome,[4],inactive
same,outcome,[5],inactive
same,outcome,[6],inactive
same,outcome,[7],inactive
same,outcome,[8],inactive
same,outcome,[9],inactive
same,outcome,[10],inactive
same,outcome,[11],inactive
same,outcome,[13],inactive
same,outcome,[19],inactive
same,outcome,[14],inactive
same,outcome,[15],inactive
same,outcome,[16],inactive
same,outcome,[17],inactive
same,outcome,[18],inactive
O=S(=O)(O)C(F)(F)C(F)(F)C(F)(F)C(F)(F)C(F)(F)C(F)(F)F,outcome,[1],inactive
same,outcome,[2],inactive
same,outcome,[3],inactive
same,outcome,[4],inactive
same,outcome,[5],inactive
same,outcome,[20],inactive
same,outcome,[6],inactive
same,outcome,[7],inactive
same,outcome,[8],inactive
same,outcome,[9],inactive
same,outcome,[10],inactive
same,outcome,[11],inactive
same,outcome,[13],inactive
same,outcome,[19],inactive
same,outcome,[14],inactive
same,AC50,[15],10.3 µM (active)
same,outcome,[16],inactive
same,AC50,[17],35.2 µM (active)
same,outcome,[18],inactive
Nc1ccc(-c2ccc(N)cc2)cc1,outcome,[2],inactive
same,outcome,[3],inactive
same,outcome,[4],inactive
same,outcome,[5],inactive
same,outcome,[20],inactive
same,outcome,[6],inactive
same,outcome,[7],inactive
same,outcome,[8],inactive
same,outcome,[9],inactive
same,outcome,[10],inactive
same,outcome,[11],inactive
same,outcome,[12],inactive
same,AC50,[13],2.2 µM (active)
same,outcome,[14],inactive
same,outcome,[15],inactive
same,outcome,[16],inactive
same,outcome,[17],inactive
same,outcome,[18],inactive
